# Most compounds without a hit are left out; they make up all but 4.1% or so of the library.
# MITF TRPM1 inh – reduces MITF-dependent TRPM1 promoter luciferase signal; actives 0.83% (n = 330,000); SK-MEL-5 TRPM1 promoter luciferase, 24 h; inhibition, % at 12.5 µM; AID 488899;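 active = mean inhibition across replicates of 60% or more, whatever share of single replicates reaches that level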
# TROY NFkB inh – blocks TROY-dependent signaling in reporter cells | Q293 LMP1-TROYcd NF-kB luciferase reporter, 4 h | inhibition, % at 10 µM | actives 0.98% (n = 360,000);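 active = compounds whose plate-normalised and pattern-corrected inhibition of the luciferase reporter signal at the single screening dose is 50% or more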
# TWEAK Fn14 block – inhibitors of TWEAK-Fn14 interaction signaling | actives 2% (n = 360,000) | inhibition, % at 10 µM | AID 1159606 | TWEAK-stimulated Fn14 reporter cells, luciferase luminescence, 8 h; in the data active = inhibition above about 50%
# Shn3 inh set2 – Schnurri-3 reporter inhibition in Clone20 osteoblasts | actives 0.52% (n = 360,000) | inhibition, % at 12.5 µM | Clone20 osteoblast Shn3 3'UTR firefly luciferase, 24 h;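 active = mean inhibition of at least 75% with every replicate also reaching 75%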;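 note: 0% = median of neutral control wells and 100% = pilot-screen positive control compound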
# Peg3 promoter – Peg3 promoter activity inhibition; HeLa PEG-Prom luciferase reporter, luminescence, overnight; inhibition, % at 20 µM; actives 1.7% (n = 360,000); AID 588405;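 active = inhibition of at least 50% at 20 µM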
# EBV LMP1 NFkB – reduces LMP1-driven NF-kappaB luciferase signal. LMP1-induced NF-kappaB luciferase reporter cells, luminescence. inhibition, % at 12.5 µM. actives 0.69% (n = 350,000). AID 504558; in the data active = inhibition above about 41%;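 note: 0% = neutral control wells and 100% = reference inhibitor control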
# * marks the source's active call; other numbers are inactive results; nt = not tested or not shown.
SMILES,MITF TRPM1 inh,TROY NFkB inh,TWEAK Fn14 block,Shn3 inh set2,Peg3 promoter,EBV LMP1 NFkB
O=[N+]([O-])c1ccccc1S(=O)(=O)Nc1ccc(-c2ccc3nncn3n2)cc1,7,10,-16,4,19,6
CCC(C)(C)NC(=O)C(c1ccc(OC)cc1)N(C(=O)CCC(=O)Nc1cc(C)on1)c1ccccc1OC (stereo unspecified),-6,11,57*,5,21,7
Clc1ccc(-c2nnc(-c3ccccc3)o2)c(Cl)c1,-13,19,63*,12,-40,3
COc1ccc(NC(=S)NC(NC(=O)/C=C/c2ccccc2)C(Cl)(Cl)Cl)cc1 (stereo unspecified),7,43,17,24,53*,3
Cc1ccc(NC(=O)CCC(=O)c2cccs2)nc1,-17,-38,9,-16,-110,-19
CCCC1(CCC)NC(=O)N(CC(=O)c2cc(C)n(-c3ccc4c(c3)OCO4)c2C)C1=O,-12,-26,-1,14,-7,-31
Cc1ccc(CSCCNC(=O)CSc2ccccc2)cc1,10,-5,-21,1,24,1
Cc1ccc(NC(=O)c2cccc(Oc3ccc([N+](=O)[O-])cc3)c2)c(C(=O)O)c1,-9,30,4,-39,20,9
O=C(Nc1ccc(CN2CCOCC2)cc1)c1ccc(-c2ccc(Br)cc2)o1,0,53*,28,11,7,-1
CCCNC(=O)c1ccc(-c2nc3ccccc3s2)s1,9,nt,52*,27,-81,-18
O=C1c2cccnc2C(=O)N1Cc1ccc(F)cc1S(=O)(=O)NCc1ccco1,3,-17,28,12,13,72*
CCOC(=O)c1c(NC(=O)CSc2nnc(-c3c[nH]c4ccccc34)n2CCOC)sc2c1CCCCC2,nt,3,53*,12,17,3
Cn1c(SCc2ccccc2)nccc1=O,1,-16,9,4,0,1
COc1ccc(C(C(=O)NC(C)(C)C)N(C[C@H]2CC[C@@H]([C@@H]3CC[C@H](CO)O3)O2)C(=O)c2ccccc2)cc1 (stereo partly specified),-11,-4,-4,8,-4,3
O=C(NCCc1ccc(F)cc1)C1CCN(C(=O)Nc2ccccc2)CC1,8,11,2,0,11,-3
Oc1ccc(C[C@@H]2CNCCN2CCCCC2CCCCC2)cc1,-12,-8,-6,9,94*,1
CN1CCN(c2ncnc3c2cnn3-c2ccc(Cl)cc2)CC1,-2,80*,76*,3,-56,17
Cc1ccc(OCC(=O)N/N=C/c2ccccc2)c([N+](=O)[O-])c1,-30,-9,-12,19,-23,-11
O=C(CSC1=N/C(=C/c2ccc(Cl)c(Cl)c2)C(=O)N1c1ccccc1F)NC1CC1,0,18,61*,6,-34,7
CC(=O)C1=C(O)C(=O)N(CCC(=O)O)C1c1ccccc1Cl (stereo unspecified),-4,-19,59*,6,24,1
Cc1nc(SCC(=O)Nc2cccc(Cl)c2)n[nH]1,-3,12,9,-4,7,-6
CCc1cc(=O)oc2c(C)c(OCC(=O)NCC3CCC(C(=O)O)CC3)ccc12 (stereo unspecified),11,6,-18,6,3,0
O=C1C(Oc2ccccc2)C(c2cccs2)N1Cc1ccc2c(c1)OCO2 (stereo unspecified),2,29,-2,70,12,6
CN(C)S(=O)(=O)c1cccc(-c2nn(-c3ccccc3)cc2/C=C2\SC(=S)NC2=O)c1,0,67*,64*,-2,60*,7
O=C(Cn1c(=O)oc2ccccc21)NCCc1ccccc1Cl,-8,-1,10,-16,11,4
Cc1ccc(C(=O)OCC(=O)NCc2ccc(F)cc2)o1,1,3,2,-11,-4,2
COc1ccc(C2c3ccc4ccccc4c3Oc3ncn(CCCO)c(=N)c32)cc1OC (stereo unspecified),-13,-7,-10,27,32,-29
O=c1cc(-c2ccccc2)[nH]c2nc3ccccc3n12,-46,-5,55*,-30,-137,14
CCS(=O)(=O)c1cc([N+](=O)[O-])c(Sc2ccccc2NC(C)=O)s1,2,68*,61*,-28,-5,-8

# Screening results from PubChem.
